In one assay the target is KRTAP5-8. Put plainly: pooled miR-30 sensor sort-seq; sequence = guide strand. To be noted: shRNA.
TGCAGGGCTTACAACAGCTGGA registered a sensor-assay potency score (higher = more potent) of -1.15.
On the same count and under the same terms, then AGCCTGAGGAGCAACAGCAGGG, with -1.24; and CTGCAGGGCTTACAACAGCTGG, with -2.04.

For the next assay, the target named is KRTAP5-9. Described as above. As to conditions: shRNA.
Take TCACAGCCTCCACAGCTGGAGC: the sensor-assay potency score (higher = more potent) was -1.62.
In turn, TTGCAGCAGTAGACGGGTGCAC registered a sensor-assay potency score (higher = more potent) of -0.372.
TGGAACACAGCAGCACACGGGC had a sensor-assay potency score (higher = more potent) of -1.32.
TAGACGGGTGCACAGCAGCTGG: the sensor-assay potency score (higher = more potent) was -1.34.
TAGGGCTTGCAGCAGCTGCACT showed a sensor-assay potency score (higher = more potent) of -1.29.
Still for that read-out and setting: as for AGTCACAGCCTCCACAGCTGGA, the figure is -1.85; as for TTGCCACAGCTAGAGCAGGAAC, -1.67.
AGCTAGAGCAGGAACAGGCTGG had a sensor-assay potency score (higher = more potent) of -1.04.
TGAGGATGAGCAGCAGGGCTTG: the sensor-assay potency score (higher = more potent) is -1.74.
CACACAGGGACACAGCATCTGG returned a sensor-assay potency score (higher = more potent) of -1.57.
The sequence TAGAGCAGGAACAGGCTGGAAC came in with a sensor-assay potency score (higher = more potent) of -1.08.
For TGAAGAGCAACAGCAGGGCTTG, the sensor-assay potency score (higher = more potent) was -0.909.

For the next assay, the target named is KRTAP6-3. Described as above. As to conditions: shRNA.
Consider TTCTGTAGTAGCTGCCACACAT, for which the sensor-assay potency score (higher = more potent) is -0.0154.
Regarding TCTGTAGTAGCTGCCACACATG, the sensor-assay potency score (higher = more potent) is -1.43.
As for TAGTTTCTGTAGTAGCTGCCAC, the sensor-assay potency score (higher = more potent) was -0.443.
With TCTGTAGCCACAGCCACAGAAG, the sensor-assay potency score (higher = more potent) is -1.55.
ATTGTAGTTTCTGTAGTAGCTG had a sensor-assay potency score (higher = more potent) of -0.231.
In turn, ATAGCCATGGCCACCATTGTAG registered a sensor-assay potency score (higher = more potent) of -1.31.
For TGTAGTTTCTGTAGTAGCTGCC, the sensor-assay potency score (higher = more potent) turned out to be 0.749.
On the same count and under the same terms, then TAGTAGCTGCCACACATGGTGT, with -1.17; and TTGTAGTTTCTGTAGTAGCTGC, with -0.198; and TTTCTGTAGTAGCTGCCACACA, with -1.22.
For the sequence TAGCCACAGCCACAGAAGGAGC, the sensor-assay potency score (higher = more potent) is -1.94.
For the sequence ACAGCCATAGCCACAGTCCAGG, the sensor-assay potency score (higher = more potent) was -1.73.

The target in a further assay is KRTAP8-1. Described as above. To be noted: shRNA.
As for TAGGTGCTGCCATAGCCACAGC, the sensor-assay potency score (higher = more potent) is -1.53.
Still for that read-out and setting: as for TTGTAGCCATAGCCGAAGCCAT, the figure is -1.41; as for ACAGCCAACGCTATATCCCAGC, -1.47.
Regarding TAGCCGAAAGCCCCACAGCCGT, the sensor-assay potency score (higher = more potent) is -1.72.
TGTAGCCATAGCCGAAGCCATA showed a sensor-assay potency score (higher = more potent) of -1.87.
Turning to AGCCGTTGTAGCCATAGCCGAA, the sensor-assay potency score (higher = more potent) is -1.46.
TAGCATCCTGGGAAGACAGCCC yielded a sensor-assay potency score (higher = more potent) of -0.588.
On to TATATCCCAGCGGGTAGCCATA, for which the sensor-assay potency score (higher = more potent) is -1.94.
In the case of TTGGAAAGCAGTGTCTCTGAGG, the sensor-assay potency score (higher = more potent) was -0.482.
The same measure, in the same setting: as for TGCTGCCATAGCCACAGCCAAC, the figure is -2.12.
TGCCCCAGTAGCATCCTGGGAA gave a sensor-assay potency score (higher = more potent) of -0.828.
Regarding ATCCTGGGAAGACAGCCCCGGG, the sensor-assay potency score (higher = more potent) is -1.89.

The values are drawn from the OligoGym collection.
Note: reference of the scale not given here.
